Results reported in PubChem BioAssay.

System: glycogen synthase kinase-3 (GSK3A per assay name; protocol says GSK3B)
Assay: compounds binding glycogen synthase kinase-3 – biochemical, small-molecule microarray, 635 nm fluorescence, GSK3A, primary screen (AID 1103); also: the record names both GSK3A and GSK3B
Conditions: fluorescence 635 nm, higher = more signal

Row | SMILES | composite z-score
1 | O=C1OCCC/C=C\[C@H]2OC34C=CCN(CCN5CCOCC5)C(=O)[C@H]3N(CCCO)C(=O)[C@@H]4C12 (some centres not stated) | -0.0632
2 | COc1cc2c(cc1OC)CN(C(=O)[C@H]1[C@@H]3C(=O)O[C@@H](c4ccccc4)[C@@H](c4ccccc4)N3[C@@H](c3ccc(O)cc3)[C@]13C(=O)Nc1ccc(C#CC4=CCCCC4)cc13)CC2 | 1.29
3 | C=CC[C@]12N=C(c3ccc(OCCCO)cc3)O[C@H]1c1ccccc1N(Cc1ccccc1)C2=O | 0.524
4 | CN1C(=O)C2C=CC(C(O)c3ccccc3)N(Nc3ccccc3)C2C1=O (configuration not stated) | -0.415
5 | COc1ccc([C@H]2C[C@H]3C(Br)=C[C@@H]2C(=O)[C@]32CO2)cc1 | -0.515
6 | CC(C)C(CO)N1C(=O)[C@@H]2[C@H]3C(=O)OCC=C[C@H]3OC23C=CCN(C(C)C)C(=O)[C@@H]13 (some centres not stated) | 0.269
7 | CCCCCN1CC=CC23O[C@@H]4/C=C\CCCOC(=O)C4[C@H]2C(=O)N(CCCO)[C@@H]3C1=O (some centres not stated) | 1.06
8 | CCCC[C@@H]1C[C@H]1[C@@H](NC(=O)c1ccco1)c1ccc(C(=O)OC)cc1 | -1.09
9 | C=CCOC(=O)[C@H]1[C@@H]2C(=O)O[C@@H](c3ccccc3)[C@@H](c3ccccc3)N2[C@@H](c2ccc(OCCOC(=O)[C@@H]3C[C@@H]4C(=O)N[C@@H](CCCCN(C)C)C(=O)N4[C@@H]3c3ccc(O)cc3)cc2)[C@]12C(=O)Nc1ccc(I)cc12 | 1.32
10 | CN1C(=O)[C@]2(Cc3ccccc3)N=C(c3ccc(OCCCO)cc3)O[C@@H]2c2ccccc21 | 1.28
11 | CN(C)CCCNC(=O)[C@@]1(c2ccc([N+](=O)[O-])cc2)CC(=O)N(C2CCCCC2)[C@@H]1c1ccc(CO)cc1I | 1.28
12 | COCC(=C=CC[C@@H](O)c1ccccc1OCCO)C[C@@H](O)c1cc(Cl)cc(Cl)c1O | 1.28

Biological target: Epidermal growth factor receptor (Homo sapiens) (UniProt P00533)
Sequence (P00533 whole entry, looked up): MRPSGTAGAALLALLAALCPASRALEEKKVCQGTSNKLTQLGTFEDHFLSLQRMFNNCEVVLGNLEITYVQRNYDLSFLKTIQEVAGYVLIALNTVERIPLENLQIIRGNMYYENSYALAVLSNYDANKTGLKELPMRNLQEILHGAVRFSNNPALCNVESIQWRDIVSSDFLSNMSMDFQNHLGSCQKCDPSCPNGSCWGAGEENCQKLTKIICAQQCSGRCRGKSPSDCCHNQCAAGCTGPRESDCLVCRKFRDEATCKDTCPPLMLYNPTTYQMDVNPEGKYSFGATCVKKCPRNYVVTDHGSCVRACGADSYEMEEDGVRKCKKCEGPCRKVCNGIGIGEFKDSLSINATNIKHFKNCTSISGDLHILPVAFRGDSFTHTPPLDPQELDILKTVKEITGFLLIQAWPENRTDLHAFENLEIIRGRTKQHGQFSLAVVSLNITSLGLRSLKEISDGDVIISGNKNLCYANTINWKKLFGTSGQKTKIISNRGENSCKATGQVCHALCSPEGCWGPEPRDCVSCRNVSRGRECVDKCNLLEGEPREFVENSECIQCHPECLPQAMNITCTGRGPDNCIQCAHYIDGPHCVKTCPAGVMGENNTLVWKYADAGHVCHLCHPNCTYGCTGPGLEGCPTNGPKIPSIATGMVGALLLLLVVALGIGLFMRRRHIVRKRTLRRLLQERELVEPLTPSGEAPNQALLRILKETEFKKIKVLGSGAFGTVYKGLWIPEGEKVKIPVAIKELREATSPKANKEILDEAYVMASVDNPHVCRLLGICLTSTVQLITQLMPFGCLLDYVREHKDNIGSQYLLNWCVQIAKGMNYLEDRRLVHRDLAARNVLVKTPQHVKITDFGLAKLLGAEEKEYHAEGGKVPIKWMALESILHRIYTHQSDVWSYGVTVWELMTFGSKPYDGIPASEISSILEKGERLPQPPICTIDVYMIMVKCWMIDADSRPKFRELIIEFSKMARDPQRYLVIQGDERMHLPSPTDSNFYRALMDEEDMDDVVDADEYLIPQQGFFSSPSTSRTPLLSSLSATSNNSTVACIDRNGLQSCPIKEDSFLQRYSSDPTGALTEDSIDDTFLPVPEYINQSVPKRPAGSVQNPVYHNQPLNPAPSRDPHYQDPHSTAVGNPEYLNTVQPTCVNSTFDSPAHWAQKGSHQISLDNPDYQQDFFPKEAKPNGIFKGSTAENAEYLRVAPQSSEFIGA
Assay: compounds binding epidermal growth factor receptor – biochemical, small-molecule microarray, 635 nm fluorescence, primary screen (AID 1104);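 also: score merges 667 nm emission intensity with spot signal to noise over triplicate slides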
Conditions: EGFR binding, higher = more signal

Row | SMILES | composite z-score
13 | Cc1ccc(S[C@]2(C(=O)NCCN3CCOCC3)CC(=O)N(Cc3ccccc3Cl)[C@@H]2c2ccc(CO)cc2)cc1 | -0.342
14 | C[C@@]1([C@@H](NC(=O)c2ccccc2)c2ccc(-c3ccccc3)cc2)C[C@H]1C1CCCCC1 | -0.573
15 | COc1ccc(COC2OC[C@]3(C)[C@H]4C5=C(CN3C(=O)OC(C)(C)C)[C@H](C)C(CO)C(CO)C5CC[C@@H]24)cc1 (some centres not stated) | -0.452
16 | C=C(/C(=C/C[C@@H](OC(C)=O)c1ccc(OCCO)cc1)c1cnc2ccccc2c1)C(C)C | -0.103
17 | C=CCOC(=O)[C@@H]1[C@H]2C(=O)O[C@H](c3ccccc3)[C@H](c3ccccc3)N2[C@H](c2ccc(OCCOC(=O)[C@@H]3C[C@@H]4C(=O)N[C@@H](Cc5ccccc5)C(=O)N4[C@@H]3c3ccc(O)cc3)cc2)[C@@]12C(=O)Nc1ccc(I)cc12 | 0.711
18 | CCCCCC1=C2CNC(CCC)(C(=O)OC)C=C2C(C)C1=O (configuration not stated) | -0.576
19 | C=C(C)C1C(=C)CN([C@H](CO)c2ccccc2)C1=O (some centres not stated) | -0.476
20 | O=C1C2C=CC(C(O)c3ccc(F)cc3)N(Nc3ccccc3F)C2C(=O)N1c1ccccc1 (configuration not stated) | -0.609
21 | CCOc1cc(C(O)C2C=CC3C(=O)N(c4ccccc4)C(=O)C3N2Nc2ccccc2)ccc1O (configuration not stated) | -0.114
22 | CCCCCN1CC=CC23O[C@@H]4/C=C\CCCOC(=O)C4[C@H]2C(=O)N(C(CO)C(C)C)[C@@H]3C1=O (some centres not stated) | -0.637
23 | CC(CO)N1C(=O)[C@@H]2C3C(=O)OCCC/C=C\[C@H]3OC23C=CCN(c2ccc4ccccc4c2)C(=O)[C@@H]13 (some centres not stated) | -1.04
24 | COCCCNC(=O)C1N=C(c2ccc(OCCCO)cc2)N(c2ccccc2)O1 (configuration not stated) | 0.241
25 | COCCOC(=O)N1C(=O)[C@@]2(c3cc(C#CCCO)ccc31)[C@H](C(=O)N1CCN(c3ncccn3)CC1)[C@H]1C(=O)O[C@H](c3ccccc3)[C@H](c3ccccc3)N1[C@@H]2c1ccccc1OCCO | 0.688
26 | CS(=O)(=O)CCOC(=O)C1=CC(CCCO)=CC(c2ccc(CN3CCCC3)cc2)N(Cc2cc3c(cc2Br)OCO3)C=C1C(=O)OCCS(C)(=O)=O (configuration not stated) | 0.422
27 | CCOC(=O)[C@H]1CC=C2CC1C(=O)N1CCC[C@@H]1[C@@H]2O[Si](C)(C)C(C)(C)C (some centres not stated) | -0.265
28 | COC(=O)[C@@]1(Cc2ccccc2)[C@H]2c3cc(C(=O)N4CCCC4)n(Cc4cccc5ccccc45)c3C[C@H]2CN1C(=O)c1ccccc1 | 0.0512
29 | CC(C)(C)OC(=O)CC[C@]1(C(=O)NCC(O)CO)COC(c2ccc(OCCCO)cc2)=N1 (some centres not stated) | -0.172
30 | CCc1oc(CC[C@@H](CO)NC(=O)NCCn2cc(C3(O)CCCCC3)nn2)c(C(=O)OC)c1C(=O)OC | 0.717

Row | SMILES | composite z-score
31 | COCCOC(=O)N1C(=O)[C@@]2(c3cc(C#Cc4ccc(OC)cc4)ccc31)[C@H](C(=O)N1CCCCCCC1)[C@H]1C(=O)O[C@H](c3ccccc3)[C@H](c3ccccc3)N1[C@@H]2c1ccc(OCCO)cc1 | 1.13
32 | O=C(NCc1ccccc1)[C@@H]1c2ccccc2C(=O)N(CC23CC4CC(CC(C4)C2)C3)[C@H]1c1ccc(CO)cc1 | 0.603
33 | COC(=O)[C@@]1(Cc2ccc(OC)cc2)[C@H]2c3cc(C(=O)N(C)C)n(Cc4cccc5ccccc45)c3C[C@H]2CN1C(=O)c1ccccc1 | 0.671
34 | COc1ccc(C(O)C2C=CC3C(=O)N(c4ccccc4)C(=O)C3N2Nc2ccccc2F)cc1OCc1ccccc1 (configuration not stated) | 0.0115
35 | COc1ccc(CCNC(=O)[C@@]2(C)c3ccccc3C(=O)N(Cc3cc(F)cc(C(F)(F)F)c3)[C@H]2c2ccc(CO)cc2)cc1 | -0.244
36 | O=C1OCCC/C=C\[C@H]2OC34C=CCN(CCN5CCOCC5)C(=O)[C@H]3N(CCCO)C(=O)[C@@H]4C12 (some centres not stated) | -0.708
37 | COc1cc2c(cc1OC)CN(C(=O)[C@H]1[C@@H]3C(=O)O[C@@H](c4ccccc4)[C@@H](c4ccccc4)N3[C@@H](c3ccc(O)cc3)[C@]13C(=O)Nc1ccc(C#CC4=CCCCC4)cc13)CC2 | 0.405
38 | C=CC[C@]12N=C(c3ccc(OCCCO)cc3)O[C@H]1c1ccccc1N(Cc1ccccc1)C2=O | 0.112
39 | CN1C(=O)C2C=CC(C(O)c3ccccc3)N(Nc3ccccc3)C2C1=O (configuration not stated) | -1.32
40 | COc1ccc([C@H]2C[C@H]3C(Br)=C[C@@H]2C(=O)[C@]32CO2)cc1 | 0.427
41 | CC(C)C(CO)N1C(=O)[C@@H]2[C@H]3C(=O)OCC=C[C@H]3OC23C=CCN(C(C)C)C(=O)[C@@H]13 (some centres not stated) | 0.0755
42 | CCCCCN1CC=CC23O[C@@H]4/C=C\CCCOC(=O)C4[C@H]2C(=O)N(CCCO)[C@@H]3C1=O (some centres not stated) | -0.346
43 | CCCC[C@@H]1C[C@H]1[C@@H](NC(=O)c1ccco1)c1ccc(C(=O)OC)cc1 | -0.643
44 | C=CCOC(=O)[C@H]1[C@@H]2C(=O)O[C@@H](c3ccccc3)[C@@H](c3ccccc3)N2[C@@H](c2ccc(OCCOC(=O)[C@@H]3C[C@@H]4C(=O)N[C@@H](CCCCN(C)C)C(=O)N4[C@@H]3c3ccc(O)cc3)cc2)[C@]12C(=O)Nc1ccc(I)cc12 | 0.537
45 | CN1C(=O)[C@]2(Cc3ccccc3)N=C(c3ccc(OCCCO)cc3)O[C@@H]2c2ccccc21 | 0.367
46 | CN(C)CCCNC(=O)[C@@]1(c2ccc([N+](=O)[O-])cc2)CC(=O)N(C2CCCCC2)[C@@H]1c1ccc(CO)cc1I | -0.0949
47 | COCC(=C=CC[C@@H](O)c1ccccc1OCCO)C[C@@H](O)c1cc(Cl)cc(Cl)c1O | 0.334
